Results on four compounds are retold here after PubChem BioAssay (NCATS).

The structures appear in SMILES notation. Records with an inconclusive call do not appear. The source made the active and inactive calls. Calls come from the whole dose curve; as a rule, active = well fitted curve in the direction sought with a large enough effect; inconclusive = small, poorly fitted or top-dose-only effect, or another doubt; inactive = no such curve, though single readings can be large; an effect the other way counts as inactive or inconclusive.

A short description of test [1]: qHTS of pediatric cancer cell lines to identify multiple opportunities for drug repurposing: Primary screen for SJ-GBM2 cells (AID 1347091). Note: potency is the fitted concentration of half-maximal effect. Particulars: SJ-GBM2 viability, CellTiter-Glo luminescence, 48 h; series mostly up to 46 µM. In short, it runs like this:
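Cell viability, CellTiter-Glo luminescence; 500-1,000 cells/well, 8- or 11-point titration, 48 h compound exposure at 37 degrees C, 5% CO2. Controls: DMSO neutral, bortezomib 2.3 µM final as positive.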
(In general: In qHTS, concentration-response curves come from the screen itself.)

The nature of test [2]: qHTS of pediatric cancer cell lines to identify multiple opportunities for drug repurposing: Primary screen for A673 cells (AID 1347092). Note: potency is the fitted concentration of half-maximal effect; nearly all actives have a fitted effect of over 45% in size. The settings on record: A673 Ewing sarcoma viability, CellTiter-Glo ATP luminescence, 48 h; series mostly up to 46 µM. Put shortly:
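Luminescence from CellTiter-Glo, taken after 15 min at room temperature, served as the proxy for metabolically active cells following 48 h treatment. Both potency and efficacy were taken from curves fitted to the titration data.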

Test [3] is described as follows: qHTS of pediatric cancer cell lines to identify multiple opportunities for drug repurposing: Primary screen for SK-N-MC cells (AID 1347093). Note: potency is the fitted concentration of half-maximal effect. The settings on record: SK-N-MC viability, CellTiter-Glo luminescence, 48 h; series mostly up to 46 µM. Put shortly:
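Metabolically active cells were quantified by ATP-dependent luminescence (CellTiter-Glo, 15 min at room temperature) following 48 h treatment. Cells had been plated at 500-1,000 per well and settled for 5 h beforehand.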

Test [4] can be described thus: qHTS of pediatric cancer cell lines to identify multiple opportunities for drug repurposing: Primary screen for Saos-2 cells (AID 1347097). Note: potency is the fitted concentration of half-maximal effect; nearly all actives have a fitted effect of over 40% in size. The settings on record: Saos-2 viability, CellTiter-Glo ATP luminescence, 48 h; series mostly up to 46 µM. In short, it runs like this:
(§1)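 ATP-based luminescence (CellTiter-Glo) quantifies viability after a 48-hour exposure. Compounds are dosed across 8 or 11 final concentrations; DMSO and 2.3 µM bortezomib serve as controls.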

Test [5] can be described thus: qHTS of pediatric cancer cell lines to identify multiple opportunities for drug repurposing: Primary screen for control Hh wild type fibroblast cells (AID 1347106).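 Note: a drop in luminescence marks cytotoxicity and a rise apparent proliferation; nearly all actives have a fitted effect of over 55% in size.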 The settings on record: Hh wild-type fibroblast viability, CellTiter-Glo luminescence, 48 h; series mostly up to 46 µM. Put shortly: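 Viability after 48 h compound treatment at 37C, 500-1,000 cells/well, read as ATP luminescence with CellTiter-Glo. Primary screens used 11-point (MIPE, 0.78 nM-46 µM) or 8-point (NPC, 0.59 nM-46 µM) final concentrations; follow-up screens used 11-point dilutions.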

The nature of test [6]: qHTS of pediatric cancer cell lines to identify multiple opportunities for drug repurposing: Primary screen for BT-37 cells (AID 1347094). Note: potency is the fitted concentration of half-maximal effect. Particulars: BT-37 viability, CellTiter-Glo luminescence, 48 h; series mostly up to 57.3 µM. In short, it runs like this: as §1
A short description of test [7]: qHTS of pediatric cancer cell lines to identify multiple opportunities for drug repurposing: Primary screen for NB-EBc1 cells (AID 1347095). Note: potency is the fitted concentration of half-maximal effect. The settings on record: NB-EBc1 neuroblastoma viability, CellTiter-Glo luminescence, 48 h; series mostly up to 46 µM. Put shortly:
as §1

Test [8] in a line: qHTS of pediatric cancer cell lines to identify multiple opportunities for drug repurposing: Primary screen for NB1643 cells (AID 1347099). Note: potency is the fitted concentration of half-maximal effect; nearly all actives have a fitted effect of over 50% in size. Particulars: NB1643 neuroblastoma viability, CellTiter-Glo luminescence, 48 h; series mostly up to 46 µM. In short, it runs like this: as §1
The nature of test [9]: qHTS of pediatric cancer cell lines to identify multiple opportunities for drug repurposing: Primary screen for BT-12 cells (AID 1347101). Note: nearly all actives have a fitted effect of over 25% in size. Note: potency is the fitted concentration of half-maximal effect. Particulars: BT-12 viability, CellTiter-Glo luminescence, 48 h; series mostly up to 57.3 µM. In short, it runs like this: (§2)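 Cells (500-1,000/well) rested 5 h, then received compounds for 48 h; metabolically active cells were measured by CellTiter-Glo luminescence. Final concentrations spanned up to 46 µM (MIPE, 11-point) or 0.59 nM-46 µM (NPC, 8-point) in primary screens, 11-point in follow-ups.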

Test [10] is described as follows: qHTS of pediatric cancer cell lines to identify multiple opportunities for drug repurposing: Primary screen for Rh18 cells (AID 1347102). Note: potency is the fitted concentration of half-maximal effect; nearly all actives have a fitted effect of over 65% in size. The settings on record: Rh18 rhabdomyosarcoma viability, CellTiter-Glo luminescence, 48 h; series mostly up to 46 µM. In short, it runs like this:
as §2

Test [11] can be described thus: qHTS of pediatric cancer cell lines to identify multiple opportunities for drug repurposing: Primary screen for RD cells (AID 1347104). Note: potency is the fitted concentration of half-maximal effect; nearly all actives have a fitted effect of over 55% in size. Particulars: RD rhabdomyosarcoma viability, CellTiter-Glo luminescence, 48 h; series mostly up to 46 µM. Put shortly:
as §1

A short description of test [12]: qHTS of pediatric cancer cell lines to identify multiple opportunities for drug repurposing: Primary screen for Rh30 cells (AID 1347107). Note: potency is the fitted concentration of half-maximal effect; nearly all actives have a fitted effect of over 75% in size. Particulars: Rh30 rhabdomyosarcoma viability, CellTiter-Glo luminescence, 48 h; series mostly up to 46 µM. Put shortly:
as §2

The nature of test [13]: qHTS of pediatric cancer cell lines to identify multiple opportunities for drug repurposing: Primary screen for U-2 OS cells (AID 1347096). Note: nearly all actives have a fitted effect of over 50% in size. Note: potency is the fitted concentration of half-maximal effect. Particulars: U-2 OS viability, CellTiter-Glo luminescence, 48 h; series mostly up to 46 µM. In short, it runs like this:
as §2

A short description of test [14]: qHTS of pediatric cancer cell lines to identify multiple opportunities for drug repurposing: Primary screen for LAN-5 cells (AID 1347100). Note: potency is the fitted concentration of half-maximal effect. The settings on record: LAN-5 neuroblastoma viability, CellTiter-Glo luminescence, 48 h; series mostly up to 46 µM. In short, it runs like this: as §2
The nature of test [15]: qHTS of pediatric cancer cell lines to identify multiple opportunities for drug repurposing: Primary screen for OHS-50 cells (AID 1347103). Note: potency is the fitted concentration of half-maximal effect; nearly all actives have a fitted effect of over 40% in size. The settings on record: OHS-50 osteosarcoma viability, CellTiter-Glo luminescence, 48 h; series mostly up to 57.3 µM. In short, it runs like this: as §2
The nature of test [16]: qHTS of pediatric cancer cell lines to identify multiple opportunities for drug repurposing: Primary screen for MG 63 (6-TG R) cells (AID 1347105). Note: potency is the fitted concentration of half-maximal effect; nearly all actives have a fitted effect of over 50% in size. The settings on record: MG 63 (6-TG R) viability, CellTiter-Glo, 48 h; series mostly up to 46 µM. Put shortly: as §1
Test [17] can be described thus: qHTS of pediatric cancer cell lines to identify multiple opportunities for drug repurposing: Confirmatory screen for NB1643 cells (AID 1347109). Note: potency is the fitted concentration of half-maximal effect; nearly all actives have a fitted effect of over 45% in size. The settings on record: NB1643 neuroblastoma cell viability; series mostly up to 45.9 µM. In short, it runs like this: as §2

As to `Cc1ccccc1C(=O)c1ccc(Nc2ccc(Br)cc2N)cc1Cl`, the Potency was 23.5 µM (active) in test [1], 18.7 µM (active) in test [2], 16.6 µM (active) in test [3] and 18.7 µM (active) in test [4]. The Potency result in test [5] is “inactive”.
Regarding `CN(C)CCOc1ccc(-c2nc(-c3ccc4c(c3)CCC4=NO)c(-c3ccncc3)[nH]2)cc1`, the Potency in [1] is 23.5 µM (active); in [2], 18.7 µM (active); in test [6], 30.6 µM (active); in [4], 23.5 µM (active); in [8], 20.9 µM (active); in test [9] it was 27.3 µM (active). For the same compound, the values for the Potency in [10], in [11] and in [12] were 23.5 µM (active), 18.7 µM (active) and 18.7 µM (active), respectively. Besides, the Potency entry in test [7] was “inactive”.
On to `COc1cc2nccc(Oc3ccc(NC(=O)Nc4ccc(F)cc4F)c(F)c3)c2cc1OC`, for which the Potency is 2.96 µM (active) in test [1]; 3.72 µM (active) in test [3]; 2.35 µM (active) in [7]; 0.833 µM (active) in test [14]; 1.53 µM (active) in [15]; 9.35 µM (active) in test [16]. In addition, the Potency entry in [6], in [13] and in test [9] was “inactive” in each case.
As to `CC(C)(C)c1[nH]cnc1C=c1[nH]c(=O)c(=Cc2ccccc2)[nH]c1=O`, the Potency is 0.001 µM (active) in test [1]; 0.001 µM (active) in test [2]; 0.001 µM (active) in [3]; 0.001 µM (active) in [7]; 42.9 µM (active) in test [13]; 48.1 µM (active) in test [8]. Besides, the Potency in [14] is 0.001 µM (active); in test [9], 0.0111 µM (active); in test [15], 35.2 µM (active); in [11], 34 µM (active); in test [17] it was 0.0114 µM (active). Moreover, in [5], the Potency entry is “inactive”.
